Our source for the growth values is PubChem BioAssay (NCI).

Compounds without any hit were thinned out: in the full panel of roughly 83,000, 20% have a hit.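 Testing used 96-well plates and a 48-hour single-concentration exposure. Example: -40 means 40% of the starting cells died.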 Active and inactive are the calls of the source. Rule for the calls: active = growth percent below 10; inactive = the rest.

For this experiment, the system named is DU-145 prostate. Description: NCI-60 one-dose screen, 48 h (100 = growth as untreated, 0 = no growth, -100 = all killed). Particulars: 10 µM unless noted.
Consider `CC(=O)O[C@H]1CC[C@@]2(C)C(=CC[C@H]3[C@@H]4C[C@@H](N5CC5)[C@H](C(C)=O)[C@@]4(C)CC[C@@H]32)C1`, for which the growth was 105% (inactive).

Regarding `CC(=O)O[C@H]1C(=O)[C@@]2(C)[C@H]([C@H](OC(=O)c3ccccc3)[C@]3(O)C[C@H](OC(=O)[C@H](OC(=O)OC[C@H]4COC(C)(C)O4)[C@@H](NC(=O)c4ccccc4)c4ccccc4)C(C)=C1C3(C)C)[C@]1(OC(C)=O)CO[C@@H]1C[C@@H]2O`, the growth was 5.18% (active).

Take `COC(=O)N[C@H]1CCc2c(Br)c(OC)c(OC)c(OC)c2-c2ccc(SC)c(=O)cc21`: the growth is -1.4% (active).

For `CC[C@H](C)[C@H](NC(=O)c1ccccn1)C(=O)N(C)[C@H](C[C@@H](OC(C)=O)c1nc(C(=O)N[C@@H](Cc2ccccc2)C[C@H](C)C(=O)OC)cs1)C(C)C`, the growth is 6.32% (active).

Take `Cc1cc(N(CCCl)CCCl)ccc1C=Nc1ccc(-c2csc(Cc3ccccc3)n2)cc1`: the growth is 57.1% (inactive).

Turning to `COC(=O)[C@]12CCC(C)(C)C[C@H]1[C@H]1C(=O)C[C@@H]3[C@@]4(C)C[C@@]5(CC(C)(C)[C@@H]4CC[C@@]3(C)[C@]1(C)CC2)OO[C@@](C)(C(F)(F)F)O5`, the growth was 107% (inactive).

Consider `CN1CCC(c2c[nH]c3ccccc23)C1` (configuration not stated), for which the growth was 110% (inactive).

With `CCC[CH2][Sn]([CH2]CCC)([CH2]CCC)[O]c1ccc(Cl)cc1Cl`, the growth is -99.4% (active).

On to `COC(=O)[C@H](C[C@H](Cc1ccccc1)NC(=O)c1csc([C@@H](C[C@H](C(C)C)N(C)C(=O)[C@@H](NC(=O)[C@H]2CCCCN2C)C(C)C)OC(C)=O)n1)NC(=O)OCc1ccccc1`, for which the growth is -18.2% [8.5 µM] (active).

`C[n+]1c(/C=C/c2ccc(N(CCCl)CCCl)cc2)sc2ccccc21`: the growth was 45.2% (inactive).

As to `CC[C@H](C)[C@H](NC(=O)C12C3C4C1C1C2C3C41NC(C)=O)C(=O)N(C)[C@H](C[C@@H](OC(C)=O)c1nc(C(=O)N[C@@H](Cc2ccccc2)C[C@H](C)C(=O)OC)cs1)C(C)C` (some centres not stated), the growth was 1.99% (active).

Turning to `CCCCCN(CCCCC)CC(O)c1cc(Cl)ccc1OC` (configuration not stated), the growth was 40.1% (inactive).

As for `C#Cc1ccc2c(c1)C(c1ccccc1)=NCC(=O)N2C`, the growth is 70.1% (inactive).

As for `CCOC(=O)CCN(C)C1=Nc2ccc(Cl)cc2C(c2ccccc2)=[N+]([O-])C1`, the growth is 106% (inactive).

Take `COC(=O)[C@@H](C)C[C@H](Cc1ccccc1)NC(=O)c1csc([C@@H](C[C@H](C(C)C)N(C)C(=O)[C@@H](NC(=O)CN(C)C)C2CC2)OC(C)=O)n1`: the growth was 3.44% (active).

Take `COc1cc2c(c(OC)c1OC)-c1ccc([O-])c(=O)cc1[C@@H](NC(C)=O)CC2.COc1cc2c(c(OC)c1OC)-c1ccc([O-])c(=O)cc1[C@@H](NC(C)=O)CC2.[Cu+2]`: the growth was 4.95% (active).

Turning to `COc1ccc(/C=C\c2cc(OC)c(OC)c(OC)c2)c(NS(=O)(=O)c2ccc(C)cc2)c1O`, the growth is -14.4% (active).

On to `C=C(C)[C@@]12OC3(/C=C/C=C/CCCCC)O[C@@H]1[C@@H]1[C@@H]4O[C@]4(CO)[C@@H](O)[C@]4(O)C(=O)C(C)=C[C@H]4[C@@]1(O3)[C@H](C)[C@H]2OC(=O)c1ccccc1`, for which the growth is 38.4% (inactive).

Take `CC(C)CCC1(CCCl)C(=O)NC(=O)NC1=O`: the growth is 107% (inactive).

For the molecule `C[C@@]1(CCCCCCCCCc2ccc(O)cc2)C[C@]2(C)OC(=O)C[C@@H]2OO1`, the growth is 130% (inactive).

Turning to `COC(=O)[C@@H](C)C[C@H](Cc1ccccc1)NC(=O)c1nc([C@@H](C[C@H](C(C)C)N(C)C(=O)[C@@H](NC(=O)[C@H]2CCCN2C)C(C)C)OC(C)=O)sc1C`, the growth is 17.7% (inactive).

As to `CCOP(=O)(NC[C@H]1O[C@](O)(CO)[C@@H](O)[C@@H]1O)OCC`, the growth was 105% (inactive).

As to `O=C1CN=C(c2ccc(Cl)cc2)c2sccc2N1`, the growth was 109% (inactive).

As for `COP(=O)(OC)C(O)c1ccc(Cl)cc1` (configuration not stated), the growth was 97.9% (inactive).

As to `CNC(=O)Oc1ccc(N(C)C)cc1C(C)C`, the growth was 101% (inactive).

On to `CO[C@H](C(=O)O)[C@@H]1Cc2cc3cc(OC4CC(OC5CC(O)C(O)C(C)O5)C(O)C(C)O4)c(C)c(O)c3c(O)c2C(=O)[C@H]1OC1CC(OC2CC(OC3CC(C)(O)C(O)C(C)O3)C(O)C(C)O2)C(O)C(C)O1` (some centres not stated), for which the growth is 21.5% (inactive).

For `CCOC(=O)N[C@H]1CCc2c(Br)c(OC)c(OC)c(OC)c2-c2ccc(SC)c(=O)cc21`, the growth is -19.5% (active).

Take `Cc1cnc(/C=C/C(=O)O)cc1-c1cc2c(cc1C)C(C)(C)CCC2(C)C`: the growth was 95.7% (inactive).

Regarding `CC1=C(CNO)C2=C(C)C3(CC3)[C@@](C)(O)C(=O)C2=C1`, the growth is 4.97% (active).

As for `CC12CC=CCC1CCC1C2CCC2(C)C(c3ccc(=O)oc3)CCC12O` (configuration not stated), the growth was -98% (active).

Regarding `Fc1c[c-]c(-c2ccccn2)c(F)c1.[CH3-].[Pt+2].c1ccc([PH+](c2ccccc2)c2ccccn2)cc1`, the growth is 15.9% (inactive).

Consider `CN[C@@]1(c2ccccc2Cl)CCCC[C@@H]1NCC1CCCO1` (some centres not stated), for which the growth was 111% (inactive).

Turning to `CC(C)=CC1C(C(=O)OCc2cccc(Oc3ccccc3)c2)C1(C)C` (configuration not stated), the growth was 109% (inactive).

Regarding `CCCCCCCC[n+]1ccc2ccccc2c1`, the growth is 82.7% (inactive).

As for `COC(=O)[C@@H](C)C[C@H](Cc1ccccc1)NC(=O)c1csc([C@@H](C[C@H](C(C)C)N(C)C(=O)C2(NC(=O)[C@H]3CCCCN3C)CC2)OC(C)=O)n1`, the growth was 7.25% (active).

Turning to `CC(=O)c1ccc(C(=O)NCC2CCC3(CC2)OOC2(CCCCC2)OO3)cc1`, the growth was 32.8% (inactive).

Regarding `COC(=O)[C@@H](C[C@H](Cc1ccccc1)NC(=O)c1csc([C@@H](C[C@H](C(C)C)N(C)C(=O)[C@@H](NC(=O)[C@H]2CCCCN2C)C(C)C)OC(C)=O)n1)NC(=O)OCc1ccccc1`, the growth was -3.78% [9.5 µM] (active).
